# Measurements published in PubChem BioAssay (Tox21).
# Records with an inconclusive call do not appear. Where a call stands in place of a potency, no number is given. The source made the active and inactive calls. Unless noted, calls follow the shape of the dose curve; as a rule, active = well fitted curve in the direction sought with a large enough effect in the repeat runs; inconclusive = weak or mixed curves; inactive = no such curve, though single readings can be large; an effect the other way counts as inactive or inconclusive.
# Legend:
# [1] = qHTS assay for small molecule agonists of the p53 signaling pathway (AID 651631; calls by dose curve; also: nearly all actives have a fitted effect of over 15% in size; also: potency is read from the fitted curve at half-maximal effect)
# In short: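 Quantitative high-throughput format: 4,000 p53RE-bla HCT-116 cells/well, 5 h pre-incubation, 16 h compound exposure at 37 °C, 2 h room-temperature substrate step, fluorescence intensity measured.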
# [2] = qHTS assay for small molecules that induce genotoxicity in human embryonic kidney cells expressing luciferase-tagged ATAD5 (AID 651632); also: nearly all actives have a fitted effect of over 15% in size
# In short: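 A rise in luciferase signal from ATAD5-tagged HEK293T cells marks genetic stress. Cells were exposed to compounds for 16 hr at 37C, 5% CO2, then luciferase was quantified after a 30 min room-temperature incubation with Amplite.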
# [3] = qHTS assay for small molecule agonists of the p53 signaling pathway - cell viability (AID 651633; calls by dose curve; also: nearly all actives have a fitted effect of over 30% in size; also: potency is read from the fitted curve at half-maximal effect)
# In short: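 Viability counter-read: CellTiter-Glo luminescence (30 min, room temperature) in the same p53RE-bla plates. These plates had been exposed to compounds for 16 h at 37 C.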
# [4] = qHTS assay for small molecule disruptors of the mitochondrial membrane potential - cell viability (AID 720634; calls by dose curve; also: nearly all actives have a fitted effect of over 20% in size; also: potency is read from the fitted curve at half-maximal effect)
# In short: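 Cytotoxicity was quantified from ATP content by CellTiter-Glo luminescence in the same wells as the MMP dye read-out. HepG2 (2,000 cells/well) were plated overnight and exposed to compounds for 1 hr at 37 C.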
# [5] = qHTS assay for small molecule disruptors of the mitochondrial membrane potential (AID 720635); also: potency is read from the fitted curve at half-maximal effect
# In short: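 Mitochondrial membrane potential tracked with Mito-MPS dye, red aggregates (ex 540/em 590 nm) against green monomers (ex 490/em 535 nm). Compound treatment 1 hr at 37C, dye 30 min in HepG2.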
# [6] = qHTS assay to test for compound auto fluorescence at 590 nm (red) in HepG2 cells (AID 720674)
# In short: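 1 hr compound incubation on HepG2 cells, 37 C, 5% CO2; plate read ex 540 nm / em 590 nm; intensities reported as Rose Bengal sodium equivalents.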
# [7] = qHTS assay to test for compound auto fluorescence at 535 nm (green) in HepG2 cells (AID 720675)
# [8] = qHTS assay to test for compound auto fluorescence at 460 nm (blue) in HEK293 cells (AID 720678)
# In short: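 Blue-channel (Ex/Em 405/460 nm) intensity measured in HEK293 cultures after overnight compound exposure at 37C; signal expressed relative to triamterene. Cells plated 2,000 per well in 10% dialyzed FBS medium and allowed 4-5 hr to attach.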
# [9] = qHTS assay to test for compound auto fluorescence at 590 nm (red) in HEK293 cells (AID 720679)
# In short: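 Red-channel autofluorescence (Ex/Em 540/590 nm; Rose Bengal sodium reference) was measured after overnight 37C, 5% CO2 exposure of attached HEK293 cells, 2,000 per well in medium with 10% dialyzed FBS.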
# [10] = qHTS assay to test for compound auto fluorescence at 535 nm (green) in HEK293 cells (AID 720680)
# [11] = qHTS assay to test for compound auto fluorescence at 535 nm (green) in HEK293 cell free culture (AID 720682)
# In short: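 Measurement is a direct plate read of green fluorescence (485 nm in, 535 nm out) after compound addition to serum-supplemented DMEM lacking cells, with fluorescein used to express intensities.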
# [12] = qHTS assay to test for compound auto fluorescence at 590 nm (red) in HEK293 cell free culture (AID 720683)
# In short: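 Red-channel autofluorescence of compounds in culture medium (DMEM, 10% FBS), no cells, measured at 540/590 nm. Rose Bengal sodium is the reference fluorophore for equivalence.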
# [13] = qHTS assay to test for compound auto fluorescence at 590 nm (red) in HepG2 cell free culture (AID 720684)
# In short: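 No cells present: MEM + 10% FBS only. Compound pinned in, red label read (540/590 nm). Activity = fluorescence equivalent to Rose Bengal sodium.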
# [14] = qHTS assay to test for compound auto fluorescence at 460 nm (blue) in HepG2 cell free culture (AID 720685)
# In short: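 Cell-free plates of MEM plus 10% FBS received 23 nL compound or DMSO vehicle; blue-channel (405/460 nm) intensity scored against triamterene as reference fluorophore.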
# [15] = qHTS assay to test for compound auto fluorescence at 535 nm (green) in HepG2 cell free culture (AID 720686)
# [16] = qHTS assay to test for compound auto fluorescence at 460 nm (blue) in HepG2 cells (AID 720687)
# In short: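 Blue-channel autofluorescence (Ex/Em 405/460 nm, triamterene-equivalent) was measured after 1 hr compound exposure at 37 C, 5% CO2. Cells were HepG2, plated overnight at 37 C in MEM plus 10% FBS.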
# [17] = target: Glucocorticoid receptor (Homo sapiens) (UniProt P04150); test: qHTS assay to identify small molecule agonists of the glucocorticoid receptor (GR) signaling pathway (AID 720691; active = well fitted activation curve with a large enough effect in the signal ratio in the repeat runs, not every such curve was filed as active; the % refers to the signal ratio)
# In short: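 Agonist-mode qHTS in HeLa cells stably expressing a glucocorticoid-response-element beta-lactamase reporter. Fluorescence intensity read with FRET substrate (2 h, room temperature) after 18 h compound treatment at 37 C.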
# [18] = target: Glucocorticoid receptor (Homo sapiens) (UniProt P04150); test: qHTS assay to identify small molecule antagonists of the glucocorticoid receptor (GR) signaling pathway (AID 720692; active = well fitted inhibition curve with a large enough effect in the signal ratio in the repeat runs, not every such curve was filed as active; the % refers to the signal ratio)
# In short: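 Inhibition of dexamethasone-driven (5 nM final) beta-lactamase expression was measured in GRE-reporter HeLa cells over 18 h at 37C. Fluorescence was read after 2 h with the B/G FRET substrate at room temperature.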
# [19] = qHTS assay to test for compound auto fluorescence at 460 nm (blue) in HEK293 cell free culture (AID 720681)
# In short: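 Blue fluorescence (Ex 405/Em 460 nm, triamterene-equivalent) was read immediately after pin transfer of compound or DMSO into medium (DMEM, 10% FBS) without cells.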
# [20] = qHTS assay for small molecules that induce genotoxicity in human embryonic kidney cells expressing luciferase-tagged ATAD5 - cell viability (AID 651634; calls by dose curve; also: nearly all actives have a fitted effect of over 25% in size)
# In short: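 Cytotoxicity counter-readout: after 15.5 hr compound treatment at 37C, live-cell protease activity in ATAD5-luciferase HEK293T cells measured by CellTiter-Fluor fluorescence, 30 min development at 37C.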
# Chain of Glucocorticoid receptor (Homo sapiens) (P04150 whole entry, looked up): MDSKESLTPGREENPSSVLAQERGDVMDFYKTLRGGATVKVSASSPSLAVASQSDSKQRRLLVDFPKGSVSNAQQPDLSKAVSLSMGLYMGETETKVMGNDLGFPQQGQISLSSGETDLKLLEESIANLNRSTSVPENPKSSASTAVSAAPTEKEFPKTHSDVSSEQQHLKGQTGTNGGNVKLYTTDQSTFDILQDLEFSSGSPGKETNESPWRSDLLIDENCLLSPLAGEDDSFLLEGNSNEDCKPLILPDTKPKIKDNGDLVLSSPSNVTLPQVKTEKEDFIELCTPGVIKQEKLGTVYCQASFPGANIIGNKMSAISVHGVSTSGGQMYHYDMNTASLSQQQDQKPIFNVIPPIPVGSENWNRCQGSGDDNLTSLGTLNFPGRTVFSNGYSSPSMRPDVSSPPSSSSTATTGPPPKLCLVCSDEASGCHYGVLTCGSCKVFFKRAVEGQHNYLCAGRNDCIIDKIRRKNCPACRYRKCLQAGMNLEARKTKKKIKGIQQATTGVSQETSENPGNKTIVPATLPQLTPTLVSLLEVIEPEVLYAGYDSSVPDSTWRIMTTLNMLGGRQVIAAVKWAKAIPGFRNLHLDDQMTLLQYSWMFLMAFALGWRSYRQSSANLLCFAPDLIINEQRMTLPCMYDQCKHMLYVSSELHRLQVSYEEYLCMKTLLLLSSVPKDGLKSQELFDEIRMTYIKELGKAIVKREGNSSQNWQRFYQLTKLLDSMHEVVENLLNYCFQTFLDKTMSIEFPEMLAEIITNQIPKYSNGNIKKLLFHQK
Structure (SMILES),Potency [1],Potency [2],Potency [3],Potency [4],Potency [5],outcome [6],outcome [7],outcome [8],outcome [9],outcome [10],outcome [11],outcome [12],outcome [13],outcome [14],outcome [15],outcome [16],outcome [17],Potency [18],outcome [19],Potency [20]
CC/C(=N\OC/C=C/Cl)C1=C(O)CC(C2CCOCC2)CC1=O (stereo unspecified),inactive,inactive,inactive,inactive,inactive,inactive,inactive,inactive,inactive,inactive,inactive,inactive,inactive,inactive,inactive,inactive,inactive,inactive,–,–
CCOS(C)(=O)=O,inactive,inactive,inactive,inactive,–,–,inactive,inactive,inactive,inactive,inactive,inactive,inactive,inactive,inactive,–,–,–,inactive,–
CN1C[C@H](CNC(=O)OCc2ccccc2)C[C@@H]2c3cccc4c3c(cn4C)C[C@H]21,inactive,inactive,–,inactive,–,inactive,inactive,inactive,inactive,inactive,inactive,inactive,inactive,inactive,inactive,inactive,inactive,–,inactive,inactive
CCCCNP(N)(N)=S,inactive,inactive,inactive,inactive,–,inactive,inactive,inactive,–,inactive,inactive,inactive,inactive,inactive,inactive,inactive,inactive,–,–,inactive
CCCCCCCCOC(=O)c1ccc(C(=O)OCCCCCCCC)c(C(=O)OCCCCCCCC)c1,inactive,inactive,inactive,inactive,inactive,–,inactive,inactive,inactive,inactive,inactive,inactive,inactive,inactive,inactive,inactive,inactive,inactive,inactive,–
CCCN(CCCl)c1c([N+](=O)[O-])cc(C(F)(F)F)cc1[N+](=O)[O-],inactive,inactive,inactive,–,–,inactive,inactive,inactive,–,inactive,inactive,inactive,inactive,inactive,inactive,inactive,inactive,–,inactive,inactive
O=C(O)C(F)(F)C(F)(F)C(F)(F)C(F)(F)C(F)(F)C(F)(F)C(F)(F)C(F)(F)C(F)(F)C(F)(F)F,inactive,inactive,–,inactive,–,inactive,inactive,inactive,inactive,inactive,inactive,inactive,inactive,inactive,inactive,inactive,–,–,inactive,inactive
ClCC(Br)CBr (stereo unspecified),inactive,inactive,inactive,inactive,–,inactive,inactive,inactive,inactive,inactive,inactive,inactive,inactive,inactive,inactive,inactive,inactive,inactive,inactive,–
CCC(C)(NC(=O)c1cc(Cl)c(C)c(Cl)c1)C(=O)CCl (stereo unspecified),27.5 µM (active),inactive,61.5 µM (active),–,17.3 µM (active),inactive,inactive,inactive,–,inactive,inactive,inactive,inactive,inactive,inactive,inactive,–,–,inactive,–
c1ccoc1,inactive,inactive,inactive,inactive,–,–,inactive,inactive,inactive,inactive,inactive,inactive,inactive,inactive,inactive,inactive,inactive,inactive,inactive,inactive
N#Cc1cc(I)c(O)c(I)c1,4.33 µM (active),inactive,34.4 µM (active),4.33 µM (active),3.44 µM (active),inactive,inactive,inactive,inactive,inactive,inactive,inactive,inactive,inactive,inactive,–,inactive,–,inactive,–
CCC(COC(=O)c1cc(OC)c(OC)c(OC)c1)(c1ccccc1)N(C)C (stereo unspecified),inactive,inactive,inactive,inactive,–,inactive,inactive,inactive,–,inactive,inactive,inactive,inactive,inactive,inactive,–,inactive,inactive,inactive,inactive
[O-][Cl+]O,inactive,inactive,inactive,inactive,–,inactive,inactive,inactive,–,inactive,inactive,inactive,inactive,inactive,inactive,inactive,inactive,inactive,inactive,–
BrCCCCBr,inactive,inactive,inactive,inactive,–,–,inactive,inactive,inactive,inactive,inactive,inactive,inactive,inactive,inactive,inactive,inactive,inactive,inactive,inactive
CC(C)(CCl)C(=O)Cl,inactive,inactive,inactive,inactive,–,–,inactive,inactive,inactive,inactive,inactive,inactive,inactive,inactive,inactive,inactive,inactive,inactive,inactive,inactive
COP(=S)(OC)Oc1ccc([N+](=O)[O-])cc1Cl,inactive,inactive,inactive,–,24.3 µM (active),inactive,inactive,inactive,inactive,inactive,inactive,inactive,inactive,inactive,inactive,–,inactive,inactive,inactive,–
CC[C@H]1C[C@H]2[C@@H]3CCC4=CC(=O)CC[C@@H]4[C@H]3CC[C@]2(C)[C@H]1O,inactive,inactive,–,inactive,–,inactive,inactive,inactive,inactive,inactive,inactive,inactive,inactive,inactive,inactive,inactive,–,–,inactive,inactive
